DRD3 antagonist = qHTS of D3 Dopamine Receptor Antagonist: qHTS | D(3) dopamine receptor (Homo sapiens), P35462 | D3R cells, DiscoveRx beta-arrestin luminescence, antagonist mode; hits give low values | max response, negative = inhibition, % | 360,000 tested, 2.5% active; in the data active = max response below about -50%; inconclusive = no clear call, values can overlap the other calls; note: % is set by controls: 0 for no effect and ±100 for the full control effect
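Cells expressing the human receptor were seeded at 1500 cells/well, incubated overnight at 37 degrees C in 5% CO2, then exposed to library compounds with dopamine controls for 90 minutes at 37 degrees C before luminescent detection.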
D1 potentiator = Potentiators of Human D1 Dopamine Receptor: qHTS | 360,000 tested, 0.036% active | potentiation, % at 10 µM | HEK293 TREx D1 cells, calcium flux, dopamine EC20 potentiation | D(1A) dopamine receptor (Homo sapiens), P21728 | AID 504651, 2011; in the data active = potentiation above about 30%; note: 0% is about no effect
Target sequence (P21728 whole entry, looked up): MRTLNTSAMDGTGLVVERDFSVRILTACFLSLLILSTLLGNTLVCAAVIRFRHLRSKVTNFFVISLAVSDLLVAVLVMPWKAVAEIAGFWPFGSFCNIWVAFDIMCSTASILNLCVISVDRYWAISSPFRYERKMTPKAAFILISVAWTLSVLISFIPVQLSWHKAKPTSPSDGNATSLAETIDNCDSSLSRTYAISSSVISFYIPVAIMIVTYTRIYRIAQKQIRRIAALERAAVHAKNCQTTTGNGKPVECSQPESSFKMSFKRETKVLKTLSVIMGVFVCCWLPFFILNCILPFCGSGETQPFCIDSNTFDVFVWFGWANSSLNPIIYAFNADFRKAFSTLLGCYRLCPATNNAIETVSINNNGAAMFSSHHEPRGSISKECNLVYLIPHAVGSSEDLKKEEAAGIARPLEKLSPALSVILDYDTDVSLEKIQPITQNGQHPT
D1 antagonist = Antagonist of Human D 1 Dopamine Receptor: qHTS. 360,000 tested, 3.2% active. activity change, negative = inhibition, % at 10 µM. D(1A) dopamine receptor (Homo sapiens), P21728. HEK293 TREx D1 cells, calcium flux, dopamine EC80; hits give low values; in the data active = activity change below about -30%; note: % is set by controls: 0 for no effect and ±100 for the full control effect
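Tetracycline-induced HEK293 Trex D1 cells, force-coupled to calcium, dye-loaded; compounds added and read 180 s, then EC80 dopamine added and calcium flux tracked kinetically another 180 s.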
D1 ag = Allosteric Agonists of the Human D1 Dopamine Receptor: qHTS. 360,000 tested, 1% active. activation, % at 2 µM. HEK293 T-REx D1 cells, calcium flux, agonist mode. AID 504660, 2011; in the data active = activation above about 30%; note: 0% is about no effect
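Inducible HEK293 T-REx D1 cells, force-coupled to calcium signalling, were plated at 4000 cells/well with tetracycline and held overnight at 30 C. After no-wash calcium dye loading, compound-evoked calcium rise over 180 s flagged agonists.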
D3 ag = qHTS of D3 Dopamine Receptor Agonist: qHTS; 410,000 tested, 0.58% active; D3R DiscoveRx beta-arrestin cells, luminescence, 90 min; max activation, %; in the data active = max activation above about 30%; note: 0% is about no effect
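Agonist-mode cell screen: cells plated at 1500/well and incubated overnight at 37 °C, then exposed to library compounds for 90 min at 37 °C. Detection reagent was added for 30–60 min at room temperature, and luminescence was read.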
Numbers without * were called inactive; ? = inconclusive; / = not tested or not shown; ! = repeats disagree. In the library only some 6% were active in any assay of this set; here they are far more common.

SMILES	DRD3 antagonist	D1 potentiator	D1 antagonist	D1 ag	D3 ag
CCOc1cc(CNC2CCCC2)cc(Cl)c1OCc1ccc(F)cc1	-13	42*	-7	102*	-15
CCC(C)NCCOc1cc(C)cc(C)c1C (centres undefined)	-69*	2	10	8	-15
O=C(CN1CCN(C(=O)c2cccc(S(=O)(=O)N3CCCC3)c2)CC1)Nc1cccc(F)c1	16	-4	-33*	3	3
Cc1ccccc1NC(=O)c1cnc2sc(N3CCCC3)nn2c1=O	/	-4	-15	3	5
COc1ccc(-c2cc(C(=O)Nc3ccn(Cc4ccc(C)cc4)n3)no2)cc1OC	/	1	-12	6	5
CCN1C(=O)/C(=C/C=C2\N(CC)c3cc(S(=O)(=O)N(C)C)ccc3N2c2ccccc2)SC1=S	?	-3	14	83*	-12
OCCC1CN(CCCc2ccccc2)CCN1Cc1ccccc1 (centres undefined)	-82*	3	-6	5	-21
CC1CCN(Cc2c(C(=O)N3CCc4ccccc4C3)nc3ccc(Cl)cn23)CC1	-89*	-14	11	3	-19
Cc1ccc(NC(=O)CSc2nnc(-c3ccc([N+](=O)[O-])cc3)o2)c(C)c1	/	0	-4	51*	-18
COc1cc(NC(=O)CCN2CCOCC2)cc(OC)c1	16	3	-6	2	6
COC(=O)CSc1n[nH]c(-c2cccnc2)n1	5	0	-34*	-1	4
O=C(Nc1ccc2ccccc2c1)N1CCCN(CCOc2ccccc2)CC1	-78*	-2	-2	0	2
O=C(Oc1c(Cl)cc(Cl)c2cccnc12)c1ccco1	-124*	-3	-16	1	-4
Cc1ccc(S(=O)(=O)NCC(c2ccc(N(C)C)cc2)N2CCc3ccccc32)cc1C (centres undefined)	/	0	-5	-2	-7
Cc1ccc(OCCC(=O)Nc2ccc3c(c2)OCO3)cc1	-6	-1	6	1	4
Cc1ccc2nc(N(CCN(C)C)C(=O)c3ccc4c(c3)OCCO4)sc2c1	-7	-11	-12	7	-20
COc1ccc(O)c(CN2CCCC(C(=O)Nc3cccc(-n4cccn4)c3)C2)c1 (centres undefined)	1	-7	-68*	4	-11
COc1cc(C(c2sc3nc(C)nn3c2O)N2CCC3(CC2)OCCO3)cc(OC)c1OC (centres undefined)	-51*	-2	-9	1	2
CC(=O)Nc1ccc(S(=O)(=O)N2CCC(n3c(C(F)(F)F)nc4cccnc43)CC2)cc1	/	2	-7	5	5
Cc1cc(C)c(S(=O)(=O)N2CCCCC2)cc1N(C)S(=O)(=O)c1ccc(Cl)cc1	5	4	-31*	3	-5
COc1ccc(C(=O)NC(=S)Nc2ccc(Cl)c(C(=O)O)c2)cc1	-17	6	8	-2	-6
Cn1c2ccccc2c(=O)c2ccc(-c3ccc4c(c3)OCO4)cc21	26	-8	-48*	1	-21
Cc1cc(C(F)F)n2ncc(C(=O)NC3CCCCCC3)c2n1	-52*	-5	-18	0	-4
Nc1ccc(S(=O)(=O)NC2=NCCCCC2)cc1N	-13	-5	12	3	-8
CC(CCc1ccc(O)cc1)NC1C2CC3CC(C2)CC1C3 (centres undefined)	-56*	-8	3	5	7
SMILES	DRD3 antagonist	D1 potentiator	D1 antagonist	D1 ag	D3 ag
COc1ccc(CNC(=O)CCc2c(C)c3cc4c(C)c(C)oc4cc3oc2=O)cc1	/	-1	-36*	0	5
Cc1ccc(CN2C3CCCC2CC(NC(=O)c2ccc(C)cc2)C3)cc1 (centres undefined)	-109*	-7	-68*	1	-10
Cc1ccc(NC(=O)c2ncoc2-c2ccco2)cc1Cl	/	2	27	8	-5
CCOc1ccc(CCNC(=O)Cn2ncc3c([nH]c4ccccc43)c2=O)cc1OCC	/	4	1	-3	4
N#Cc1c(NC(=O)Cn2cnc3ccccc3c2=O)oc(-c2ccccc2)c1-c1ccccc1	-61*	-11	-55*	4	5
CCCCOc1ccc(S(=O)(=O)NNC(=O)C2Cc3c(ccc4ccccc34)O2)cc1 (centres undefined)	13	3	4	0	2
CN(C)c1ccc(C2CNC(c3ccc(Cl)c([N+](=O)[O-])c3)c3[nH]c4ccccc4c32)cc1 (centres undefined)	-27	-9	8	2	-5
COc1ccccc1N(CC(=O)NCCSCc1ccc(C)cc1)S(=O)(=O)c1ccccc1	36	1	-32*	26	3
COCCn1c(SCC(=O)Nc2cccc(OC)c2)nnc1-c1ccc(Cl)cc1	16	2	16	3	6
Clc1cccc(-c2ccc(/C=N/n3cnnc3)o2)c1	-13	-4	-33*	-1	-14
Cc1ccc(C)c(OCCC(=O)OCC(=O)NC(=O)NC2CCCC2)c1	10	-5	-36*	6	-9
Cc1ccc(/C=[N+](\[O-])c2ccc(N(C)C)cc2)c2nsnc12	?	3	-5	37*	-6
S=C(NCCc1c[nH]c2ccccc12)NC1CCCC1	6	1	-39*	7	3
O=C(Nc1cccc(-c2nc3ncccc3o2)c1)c1ccc(-c2cccc(Cl)c2Cl)o1	/	-2	7	9	-10
CCCCn1cc(S(=O)(=O)c2ccc(CC)cc2)c(=O)c2cc(F)c(N3CCCC(C)C3)cc21 (centres undefined)	/	0	17	2	5
NC(=O)c1ccc(NC(=O)c2ccc(CN3CCOCC3)cc2)cc1	28	1	-14	2	1
CCCSCCCNC(=O)CN1C(=O)COc2ccc(S(=O)(=O)N3CCCC3)cc21	16	3	-38*!	2	2
CC1=C(C)CS(=O)N(S(=O)(=O)c2ccc(Cl)cc2)C1 (centres undefined)	-88*	-1	11	4	-3
C=CCc1ccccc1OCC(O)CN1CCN(c2ccccc2)CC1 (centres undefined)	/	0	-39*	-3	6
Cc1nn(-c2ccccc2)c2sc(C(=O)n3cccn3)cc12	?	10	14	2	-11
CCC(CC)C(=O)Nc1c2c(nn1-c1ccc(F)cc1)CS(=O)(=O)C2	10	-12	-91*	2	-3
CNc1nc(NCc2ccccc2)c2ccccc2n1	19	-8	-37*	34*	-3
Cc1ccc(C)c(N2CCN(CC(=O)Nc3ccc([N+](=O)[O-])cc3C(=O)Nc3ccccc3F)CC2)c1	17	-5	5	1	50*
Cc1ccc2cc(NC(=O)c3ccc(C(C)(C)C)cc3)ccc2n1	19	1	-15	0	12
CCN(Cc1ccccc1)S(=O)(=O)c1ccc(S(=O)(=O)N(Cc2cccc(OC)c2)CC2CCCO2)cc1 (centres undefined)	15	-3	12	31*	-10
CNC(=O)c1ccc2c(c1)nnn2C	-1	-8	-87*	1	1

Screening results as filed in PubChem BioAssay.
